The nature of assay [1]: qHTS assay to identify small molecule agonists of the vitamin D receptor (VDR) signaling pathway - cell viability counter screen (AID 743224; active means well fitted curve in the direction sought with a large enough effect in the repeat runs; an effect the other way counts as inactive or inconclusive; further: series mostly up to about 63 µM; on the % scale 0 is the no-effect control and ±100 the full control effect; nearly all actives have a fitted effect of over 50% in size). In a few lines: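 Viability is measured in the same wells as the VDR-bla reporter assay: after 16 h compound treatment and 2 h substrate loading, CellTiter-Glo is added and luminescence read 30 min later.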
A general note: qHTS replaces the single test concentration by a dilution series.

Assay [2] in a line: qHTS assay to identify small molecule agonists of the NFkB signaling pathway - cell viability counter screen (AID 1159515). Further: series mostly up to about 61 µM; on the % scale 0 is the no-effect control and ±100 the full control effect; nearly all actives have a fitted effect of over 55% in size. In a few lines:
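Multiplexed viability readout: after the 5 hr compound exposure and 1.5 hr FRET substrate step, CellTiter-Glo reagent went into the same NFkB-bla ME-180 wells; ATP luminescence was measured after 30 min at room temperature.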

A short description of assay [3]: qHTS assay to identify small molecule agonists of the endoplasmic reticulum stress response signaling pathway - cell viability counter screen (AID 1159517).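 Further: HeLa cells carrying an ER stress response element beta-lactamase reporter; series mostly up to about 61 µM; on the % scale 0 is the no-effect control and ±100 the full control effect; nearly all actives have a fitted effect of over 50% in size.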 In a few lines:
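Cells, HeLa ESRE-bla; density, 1,500/well; dosing, 5 hr at 37 C, 5% CO2; readout, CellTiter-Glo luminescence after 30 min RT.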

Assay [4] is described as follows: qHTS assay to identify small molecule antagonists of the retinoid-related orphan receptor gamma (ROR-gamma) signaling pathway - cell viability counter screen (AID 1159520; active means well fitted curve in the direction sought with a large enough effect in the repeat runs; an effect the other way counts as inactive or inconclusive; further: nearly all actives have a fitted effect of over 50% in size; further: potency means the concentration at half of the fitted maximal effect; on activity, negative = cytotoxicity: on the % scale 0 is the no-effect control and ±100 the full control effect). In a few lines:
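Cytotoxicity was read from cellular ATP (CellTiter-Glo luminescence) after 16 hr at 37 C with 1 uM doxycycline induction. The inducer was added 2 hr after compound transfer to Tet-on ROR gamma CHO cells.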

Assay [5] can be described thus: qHTS assay to identify small molecule agonists of the AP-1 signaling pathway - cell viability counter screen (AID 1159525). Further: nearly all actives have a fitted effect of over 55% in size. In a few lines:
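Luminescent ATP readout (Cell Titer Glo, 30 min RT), normalised to DMSO and tetra n-octyl ammonium bromide controls. Cells were ME-180 AP-1-bla in 0.5% dialyzed FBS Opti-MEM, with a 5 h, 37 °C compound exposure.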

Assay [6] can be described thus: qHTS assay to identify small molecule agonists of the AP-1 signaling pathway (AID 1159526). Further: on the % scale 0 is the no-effect control and ±100 the full control effect.
Assay [7] is described as follows: qHTS assay to identify small molecule antagonists of the vitamin D receptor (VDR) signaling pathway - cell viability counter screen (AID 743225; active means well fitted curve in the direction sought with a large enough effect in the repeat runs; an effect the other way counts as inactive or inconclusive; further: on the % scale 0 is the no-effect control and ±100 the full control effect; nearly all actives have a fitted effect of over 50% in size). In a few lines:
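Compounds were pinned onto VDR-bla HEK 293T cells together with 1-alpha,25-dihydroxyvitamin D3 at 3 nM final. After 16 h at 37C and 5% CO2 plus the reporter readout, cell viability was measured by CellTiter-Glo luminescence (30 min, room temperature).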

For assay [8], the target named is Nuclear receptor ROR-gamma (Homo sapiens) (UniProt P51449). Nature of the assay: qHTS assay to identify small molecule antagonists of the retinoid-related orphan receptor gamma (ROR-gamma) signaling pathway (AID 1159521; active means well fitted curve in the direction sought with a large enough effect in the repeat runs; an effect the other way counts as inactive or inconclusive; further: nearly all actives have a fitted effect of over 50% in size; further: potency means the concentration at half of the fitted maximal effect;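 on activity change, negative = inhibition: CHO cells with doxycycline inducible ROR-gamma driving an RORE luciferase reporter; top concentration of the series differs between compounds; on the % scale 0 is the no-effect control and ±100 the full control effect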). In a few lines: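 Test compounds were applied to Tet-on RORγ CHO cells 2 h ahead of doxycycline hyclate (1 uM final). Luciferase reporter activity was quantified by luminescence after 16 h at 37 C and 5% CO2.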

For assay [9], the target named is Retinoic acid receptor RXR-alpha (Homo sapiens) (UniProt P19793). Nature of the assay: qHTS assay to identify small molecule agonists of the RXR signaling pathway (AID 1159527). Further: on the % scale 0 is the no-effect control and ±100 the full control effect; nearly all actives have a fitted effect of over 35% in size. In a few lines: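 Using 9-cis retinoic acid as the reference agonist, chemicals were tested in HEK 293T cells […] for 16 hr; substrate loading lasted 2 hr at room temperature.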

The values that follow come from PubChem BioAssay (Tox21).

Records with an inconclusive call do not appear. A number with no mark means an inactive call. Calls of active or inactive are those of the source. Unless noted, the call rests on the fitted dose curve.

Retinoic acid receptor RXR-alpha (Homo sapiens), sequence (P19793 whole entry, looked up): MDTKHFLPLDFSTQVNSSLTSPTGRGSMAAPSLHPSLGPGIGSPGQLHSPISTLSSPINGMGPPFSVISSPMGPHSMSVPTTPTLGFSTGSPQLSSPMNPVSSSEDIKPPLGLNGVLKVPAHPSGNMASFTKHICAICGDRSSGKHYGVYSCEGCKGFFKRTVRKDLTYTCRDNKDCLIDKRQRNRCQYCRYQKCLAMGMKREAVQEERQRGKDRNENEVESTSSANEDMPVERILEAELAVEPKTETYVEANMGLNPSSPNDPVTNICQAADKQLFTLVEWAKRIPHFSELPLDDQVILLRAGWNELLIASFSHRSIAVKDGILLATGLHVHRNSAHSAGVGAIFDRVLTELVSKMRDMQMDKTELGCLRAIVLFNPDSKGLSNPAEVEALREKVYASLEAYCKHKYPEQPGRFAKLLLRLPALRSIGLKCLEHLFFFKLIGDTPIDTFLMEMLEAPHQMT

`CC(C)OC(=O)C(C)N(C(=O)c1ccccc1)c1ccc(F)c(Cl)c1` (stereo unspecified): the Potency entry in assay [1], in assay [2], in assay [3], in assay [4], in assay [5] and in [6] was “inactive” in each case.

As to `O=C1OC(=O)C2C3C=CC(C3)C12` (stereo unspecified), the Potency result in [1], in assay [7], in [2], in [3], in [4] and in [8] was “inactive” each time. For the same compound, the Potency result in [6] and in assay [9] was “inactive” in each case.

For the compound `COc1ccnc(CS(=O)c2nc3ccc(OC(F)F)cc3[nH]2)c1OC` (stereo unspecified), the Potency result in assay [1], in assay [2], in [3], in [4], in assay [5] and in assay [6] was “inactive” each time. For the same compound, the Potency result in assay [9] is “inactive”.

Consider `CN(C)CCN(Cc1ccsc1)c1ccccn1`, for which the Potency entry in assay [7], in [2], in assay [3], in [4], in assay [5] and in [6] was “inactive” in each case. The Potency result in assay [9] was “inactive”.

For the compound `CN1C[C@H]2c3ccccc3Oc3ccc(Cl)cc3[C@@H]2C1`, the Potency result in [7], in assay [2], in assay [3], in assay [4], in assay [5] and in [9] was “inactive” in each case.

Regarding `CN(C)CCN(Cc1ccccc1)c1ccccn1`, the Potency entry in assay [1], in [7], in assay [2], in assay [3], in assay [4] and in assay [5] was “inactive” in each case. Moreover, in assay [9], the Potency entry was “inactive”.

On to `CC(=O)c1ccc2c(c1)N(CCCN(C)C)c1ccccc1S2`, for which the Potency entry in assay [7], in [2], in assay [4], in assay [5] and in [9] was “inactive” each time.

`CC1CCC(=O)C1=O` (stereo unspecified): the Potency entry in [2], in assay [3], in assay [4], in assay [5], in assay [6] and in assay [9] was “inactive” in each case.

`c1ccc(CNCCNCc2ccccc2)cc1`: the Potency entry in [1], in assay [2], in [3], in [4], in assay [8] and in assay [6] was “inactive” in each case.

`CCCCCC[C@@H](O)C/C=C\CCCCCCCC(=O)OC`: the Potency result in [1], in assay [7], in assay [2], in [3], in assay [4] and in [5] was “inactive” in each case.

Regarding `CC(COCCO)OCCO` (stereo unspecified), the Potency entry in assay [1], in assay [7], in assay [2], in assay [3], in [4] and in [5] was “inactive” throughout.

For `CCCCC(CC)COC(=O)COc1ccc(Cl)cc1Cl` (stereo unspecified), the Potency entry in [1], in assay [7], in assay [2], in assay [3], in assay [4] and in assay [5] was “inactive” each time. The Potency result in assay [6] and in [9] was “inactive” each time.

On to `O=C1C(O)=C(O)C(=O)C(O)=C1O`, for which the Potency entry in assay [7], in assay [2], in [3], in assay [4], in assay [5] and in assay [6] was “inactive” each time. For the same compound, the Potency result in assay [9] was “inactive”.

Turning to `CCC(Cl)CCC(Cl)C(Cl)CC(Cl)C(Cl)C(Cl)CCl` (stereo unspecified), the Potency entry in [2], in assay [4], in assay [8] and in [9] was “inactive” each time.

Regarding `Cc1oc2c(NC(=O)c3c(Cl)cccc3Cl)cccc2c1C(C)(C)O`, the Potency result in [2], in [4] and in [6] was “inactive” each time. Further, the Potency in assay [8] was 27.3 µM (active).

As for `CCN(CC)c1ccc2c(-c3ccccc3C(=O)O)c3ccc(=[N+](CC)CC)cc-3oc2c1`, the Potency result in assay [7], in assay [2], in assay [8] and in assay [5] was “inactive” each time. The Potency in assay [4] is 19.3 µM (active).

On to `CC(C)(O)c1ccc(CNC(=O)c2cccnc2Oc2ccc(F)cc2)cc1`, for which the Potency entry in assay [7], in assay [2], in assay [3], in assay [4], in assay [5] and in [6] was “inactive” each time.

`O=[N+]([O-])c1ccc2[nH]ncc2c1`: the Potency result in assay [2], in assay [3], in assay [4], in assay [5], in [6] and in [9] was “inactive” throughout.

Turning to `CCOC(=O)c1cccnc1`, the Potency entry in [1], in [2], in assay [3], in assay [4], in [5] and in assay [6] was “inactive” each time. Also, in assay [9], the Potency entry was “inactive”.

Regarding `CCCCCCCC/C=C\CCCCCCCC(=O)OCC`, the Potency entry in assay [1], in [7], in [2], in assay [3], in [4] and in [5] was “inactive” in each case. Moreover, the Potency entry in assay [6] and in assay [9] was “inactive” each time.

With `O=C1CCC(=O)O1`, the Potency entry in [7], in assay [2], in [3], in assay [4], in assay [5] and in assay [6] was “inactive” throughout. For the same compound, in [9], the Potency entry is “inactive”.

Turning to `O=C(NCCO[N+](=O)[O-])c1cccnc1`, the Potency result in [1], in assay [7], in assay [2], in assay [4], in assay [5] and in assay [9] was “inactive” in each case.

With `CN(C)c1ccc(/C=C/c2ccc([N+](=O)[O-])cc2)cc1`, the results for the activity change, negative = cytotoxicity in assay [1] and in assay [3] were -5.5% [at 5.95 µM] and 15.7% [at 6.95 µM], respectively. Also, the viability change, negative = cytotoxic in assay [7] is 7.13% [at 6.95 µM]. In addition, in assay [2], the activity, negative = cytotoxic was -0.218% [at 6.95 µM]. Further, the activity, negative = cytotoxicity in assay [4] was 1.18% [at 8.39 µM]. In addition, the activity change, negative = inhibition in assay [8] is 127% [at 8.39 µM]. For the same compound, the values for the activation in [6] and in assay [9] were -11.3% [at 6.97 µM] and -7.68% [at 6.98 µM], respectively.
